# Data as given in PubChem BioAssay (NCI).
# The panel holds about 83,000 compounds, 20% with a hit somewhere; the sample as a whole holds those more often.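 Plates (96-well) were seeded with cells, treated with compound at one concentration, and incubated for 48 hours before percent growth was determined.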 Unmarked numbers belong to inactive results. Active and inactive are the calls of the source. Rule for the calls: active = growth percent below 10; inactive = the rest.
# Experiments:
# Assay in all cases: NCI-60 one-dose screen, 48 h (100 = growth as untreated, 0 = no growth, -100 = all killed)
# DU-145 prostate = conditions: 10 µM unless noted
# K-562 leukemia = conditions: 10 µM unless noted
# MALME-3M melanoma = conditions: 10 µM unless noted
# MDA-MB-231 breast = conditions: 10 µM unless noted
# RXF 393 renal = conditions: 10 µM unless noted
# SF-268 CNS = conditions: 10 µM unless noted
# SF-295 CNS = conditions: 10 µM unless noted
# SF-539 CNS = conditions: 10 µM unless noted
# UACC-257 melanoma = conditions: 10 µM unless noted
# M14 melanoma = conditions: 10 µM unless noted
# HCT-15 colon = conditions: 10 µM unless noted
# HT29 colon = conditions: 10 µM unless noted
# SNB-75 CNS = conditions: 10 µM unless noted
# SNB-19 CNS = conditions: 10 µM unless noted
# U251 CNS = conditions: 10 µM unless noted
# PC-3 prostate = conditions: 10 µM unless noted
# SK-MEL-5 melanoma = conditions: 10 µM unless noted
# SK-MEL-28 melanoma = conditions: 10 µM unless noted
# LOX IMVI melanoma = conditions: 10 µM
# UACC-62 melanoma = conditions: 10 µM unless noted
SMILES,growth (DU-145 prostate),growth (K-562 leukemia),growth (MALME-3M melanoma),growth (MDA-MB-231 breast),growth (RXF 393 renal),growth (SF-268 CNS),growth (SF-295 CNS),growth (SF-539 CNS),growth (UACC-257 melanoma),growth (M14 melanoma),growth (HCT-15 colon),growth (HT29 colon),growth (SNB-75 CNS),growth (SNB-19 CNS) [%],growth (U251 CNS),growth (PC-3 prostate),growth (SK-MEL-5 melanoma),growth (SK-MEL-28 melanoma),growth (LOX IMVI melanoma),growth (UACC-62 melanoma)
COc1cc2c(c(OC)c1OC)C(=O)CC(c1cccc(NC(=O)c3cc(NC(=O)[C@@H](N)CO)ccc3C)c1)O2 (stereo partly drawn),119%,91.4%,103%,111%,119%,111%,101%,99.7%,104%,119%,110%,102%,135%,109,112%,107%,104%,109%,,
O=C1CC(Sc2n[nH]c(-c3ccncc3)n2)C(=O)N1c1ccc(Br)cc1 (stereo not drawn),117%,88.5%,104%,99%,137%,117%,107%,102%,105%,115%,102%,112%,106%,96.1,107%,118%,115%,108%,100%,
COc1cc(C2CC(c3cc(OC)c(OC)c(OC)c3)=NN2c2ccccc2)ccc1OCc1ccc(C)cc1 (stereo not drawn),100%,92.8%,95.3%,102%,101%,87.6%,108%,95.7%,101%,97.8%,86.2%,85.7%,84.1%,91.7,96.7%,92.9%,92.3%,103%,,78.8%
C=C1CCC2C3(C)COC(c4cc(F)cc(F)c4)OC3CCC2(C)C1CC(O)C1=CCOC1=O (stereo not drawn),72.9%,24.6%,88.6%,63.2%,56.4%,97.3%,77.9%,79.6%,73.7%,58.7%,7.8% (active),27.2%,38.1%,88.6,69.1%,25.8%,77.8%,46.7%,,68.8%
O=C1c2c(c3c4cc(F)ccc4oc3c3[nH]c4ccc(Br)cc4c23)C(=O)N1O,24.6%,40.3%,7.44% (active),66.4%,29.2%,2.64% (active),20%,-10.9% (active),88.5%,14.3%,48.1%,68.6%,-13.7% (active),14.2,18.5%,20.2%,6.06% (active),43.6%,,18.6%
Cc1cc(=O)oc2cc(OCCCOc3ccc(/C=C/C(=O)Nc4ccccc4N)cc3)ccc12,33.1%,18.2%,42%,-2.67% (active),49.5%,21.9%,27.4%,1.75% (active),38.2%,41.8%,38%,37.4%,36.2%,,32.2%,32%,-91.2% (active),32%,-76.5% (active),21%
O=C(CN1C(=O)/C(=C/c2ccccc2Cl)SC1=S)N1CCOCC1,78.1%,27%,76.3%,94.3%,77.4%,106%,107%,91.7%,94.3%,85.3%,45%,96.4%,109%,,93.4%,102%,98.9%,98.8%,48.2%,83.2%
CCCCSc1nc(NCCc2c[nH]c3ccccc23)c(C#N)c(-c2ccc(F)cc2)n1,66.4%,22.2%,90.9%,52.2%,65.2%,54.9%,62.1%,65.2%,97.9%,65.9%,28.8%,25.4%,74.2%,,45.6%,28.5%,37.6%,81.4%,36.1%,61.4%
CCCCCCCCc1ccc(S(=O)(=O)Nc2ccc(CC)cc2C(=O)O)cc1,105%,83%,98.2%,102%,109%,97.4%,81.2%,101%,91.1%,99.1%,85.7%,124%,106%,,92.9%,89.7%,80.3%,104%,99.9%,81.3%
CC(C)CSc1nc(NCCc2c[nH]c3ccccc23)c(C#N)c(-c2ccc(F)cc2)n1,58.6%,18.9%,73%,40.8%,26.1%,51.9%,46.7%,47.9%,81%,62.7%,19.6%,5.49% (active),61.1%,,21.1%,26.2%,17.3%,79.1%,12.4%,60.6%
Cn1cc(-c2cc(N)n3nc(-c4cn(C)c5ccccc45)cc3n2)c2cc(Br)ccc21,27.7%,0.853% (active),-72.9% (active),-41.2% (active),-70.1% (active),-47.3% (active),-53.4% (active),-72.3% (active),-71% (active),-74.4% (active),-79.1% (active),-65.1% (active),-35.7% (active),,-72% (active),-34% (active),-63.5% (active),-86.4% (active),-85.3% (active),-59.7% (active)
CN(C)c1nc(NCCNS(=O)(=O)c2ccc(C(=O)/C=C/c3ccc(F)cc3)cc2)nc(Nc2ccc(F)cc2)n1,-83.9% (active),-21.9% (active),-83.3% (active),-93% (active),-97% (active),-59% (active),-78.3% (active),-99.7% (active),-80.6% (active),-83% (active),-91.7% (active),-100% (active),-16.4% (active),,-100% (active),-75.2% (active),-99.6% (active),-100% (active),-100% (active),-97.1% (active)
Cc1ccc(NC(=O)[C@]23CCC(C)(C)CC2C2=CCC4[C@@]5(C)C[C@@H](O)[C@H](O)[C@@](C)(CO)C5CC[C@@]4(C)[C@]2(C)CC3)cc1 (stereo partly drawn),45.6%,11.6%,49.5%,-8.63% (active),-38.6% (active),48.5%,21.8%,28.1%,39.8%,38.3%,11.7%,-50% (active),74.4%,,26.8%,5.82% (active),-83.2% (active),47.9%,-6.45% (active),34.3%
CN(C)c1ccnc(NCCCSC(c2ccccc2)(c2ccccc2)c2ccccc2)c1,46.2%,-36.6% (active),-94.6% (active),31%,6.09% (active),78.8%,17%,41.6%,-26.9% (active),-70.8% (active),10.7%,-51.8% (active),63.1%,,6.61% (active),7.71% (active),-98.4% (active),-77.3% (active),47.9%,28.6%
O=C(COc1ccc(NC(=O)Nc2ccc(Cl)cc2)cc1)N/N=C/c1ccccc1,-23.9% (active),-15.2% (active),-90.8% (active),-87.9% (active),-85.2% (active),-55.2% (active),-96.6% (active),-95.3% (active),-36.6% (active),-66.1% (active),-80.3% (active),-87.4% (active),-37.4% (active),,-86.2% (active),-72.9% (active),-94% (active),-84.9% (active),-97.5% (active),-87.5% (active)
O=C(CSc1nc2ccccc2c(=O)[nH]1)NCCN1CCCCC1,106%,98.9%,97.3%,100%,115%,92.9%,103%,91%,97.3%,94.4%,97.5%,108%,79.1%,,98.7%,91.2%,100%,98.7%,98.3%,90.7%
